# Screening data as filed in PubChem.
# This excerpt belongs to a sample that is enriched for hits.
# TTR transcr act = TTR transcription activation, primary screen. SH-SY5Y TTR promoter Gaussia luciferase, luminescence; 100% = recombinant luciferase protein wells. AID 1117267. hit rate 1.3% among 92,000. activation, % at 16.7 µM;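 active = activation above the mean of all tested compounds plus 3 SD, cut at about 9.5% in these data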;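 note: cells exposed to compounds for one day before reading; 0% = median of all test compound wells on the plate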
# HuH7 TTR inh = HuH7 TTR transcription inhibition, counter-screen; shares compounds with TTR transcr act; HuH7 TTR promoter-Gaussia luciferase reporter, luminescence; inhibition, % at 16.7 µM; hit rate 4% among 1,100; AID 1117279;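 active = average inhibition above the solvent-only control wells' mean plus 3 SD, cut at about 15% in these data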;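 note: 0% = cells with DMSO only and 100% = cells with inhibitor control FD; inhibitors lower well luminescence so higher value means more inhibition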
# TTR up confirm = confirmation of human transthyretin transcription activators; shares compounds with TTR transcr act; SHSY5Y TTR promoter Gaussia luciferase, luminescence; 100% = purified Lucia enzyme wells, no cells; activation, % at 16.7 µM; 1,100 tested, under 10 active;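 active = mean activation above a set limit taken from the earlier primary screen, cut at about 11% in these data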;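 note: 0% = DMSO-treated cells and 100% = recombinant Lucia luciferase without cells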
# Starred values were filed as active, the others as inactive.
SMILES,TTR transcr act,others
c1ccc(OC2CCN(c3ncnc4sccc34)CC2)cc1,-2,
CCN1CCN(S(=O)(=O)c2cccc3nsnc23)CC1,5,
Cc1ccc(NC(=O)CSc2nnc(NC(=O)c3ccco3)s2)cc1,-2,
COC(=O)[C@]12C[C@H](CC(=O)NCc3ccc(OC)c(OC)c3)C(=O)N(Cc3ccc(Cl)cc3Cl)C1=C[C@H](C1CCCC1)O[C@@H]2C,0,
COCCCNC(=O)C[C@@H]1C[C@@]2(C(=O)OC)CCCCC=C2N(CCc2ccc(OC)c(OC)c2)C1=O,36*,HuH7 TTR inh=-5;TTR up confirm=1
N=c1c2c(ccn1CCCCc1ccccc1)Oc1ccc3ccccc3c1C2c1ccccc1 (stereo not drawn),-1,
CN(CC(=O)N1CCCCC1)S(=O)(=O)c1ccc(Cl)cc1,-1,
O=C(NCC1CCCO1)c1ccc2c(=O)n(Cc3ccc(Cl)cc3)c(=S)[nH]c2c1 (stereo not drawn),0,
O=C(COC(=O)c1cccnc1Cl)Nc1cccc(S(=O)(=O)N2CCOCC2)c1,-1,
COc1ccc(OC)c(NC(=O)C2CCC(CNc3c(N4CCC(C)CC4)c(=O)c3=O)CC2)c1 (stereo not drawn),15*,HuH7 TTR inh=1;TTR up confirm=2
O=C(Cc1ccccc1)NN1C(=O)C2C(C1=O)C1C=CC2C12CC2 (stereo not drawn),-1,
Cc1ccc(-n2c(CSc3nc(C)cc(C)n3)n[nH]c2=S)cc1,26*,HuH7 TTR inh=-3;TTR up confirm=-1
O=C(Nc1c(F)cc(F)cc1Br)c1cc(S(=O)(=O)N2CCN(c3ccccn3)CC2)ccc1F,11*,HuH7 TTR inh=1;TTR up confirm=-1
CN(C)c1ccc(Cn2c(=O)n(Cc3ccc(C(=O)NCC4COC4)cc3)c(=O)c3ccccc32)cc1,-1,
C[C@@H]1[C@H](c2ccccc2)OC(O)([C@H](Cc2ccccc2)NC(=O)OC(C)(C)C)CN1C (stereo partly drawn),-1,
Cc1ccc(C)c(S(=O)(=O)Nc2nc(C)c(C(=O)Nc3ccccc3)s2)c1,1,
CCNc1nc(N)c([N+](=O)[O-])c(Nc2cccc(Cl)c2)n1,2,
Cc1ccc(-c2nn(-c3ccccc3)cc2NC(=O)c2ccccc2)cc1,13*,HuH7 TTR inh=1;TTR up confirm=-1
O=C(COC(=O)C1CCN(C(=O)c2ccc(Cl)cc2)CC1)c1ccco1,2,
C=CCC[C@@H](Cc1ccc(F)cc1)C(=O)OC[C@@H]1CCCN1C(=O)[C@H](CC=C)CC(=O)N[C@H](CO)Cc1ccccc1,17*,HuH7 TTR inh=0;TTR up confirm=-2
COc1ccccc1NC(=O)OC1CC2CC1[C@H]1CCCCN1[C@H]2Cc1ccccc1 (stereo partly drawn),0,
Clc1ccc(C2Nc3cccc4cccc(c34)N2)cc1Cl,9.8*,HuH7 TTR inh=5;TTR up confirm=-1
Cc1ccccc1-c1cc(C(=O)NCc2ccco2)n(CC2CC(c3cccnc3)=NO2)n1 (stereo not drawn),3,
O=C(NCCc1c[nH]c2ccccc12)OCc1cn(Cc2cccc(Cl)c2)nn1,-1,
Cc1cc(C)c(C)c(OCC(=O)O/N=C(\N)c2cccnc2)c1,-1,
SMILES,TTR transcr act,others
COc1ccc(Cl)cc1C(=O)O/N=C(\N)c1ccncc1,1,
O=C1CN(C(=O)NCC(=O)N[C@@H](C(=O)O)c2ccccc2)c2ccccc2N1,1,
O=C(NC(=S)NC1CCSC1=O)c1cccs1 (stereo not drawn),4,
Cc1ccc(S(=O)(=O)N2O[C@@H](c3ccccc3)C[C@H]2CON2C(C)(C)CCCC2(C)C)cc1,-1,
C#CCNC(=O)C[C@H]1C[C@@]2(C(=O)OC)C(=C[C@H](C3CCCC3)O[C@@H]2C)N(Cc2cccc3ccccc23)C1=O,-2,
CCCCNC(=O)N1CCN(c2ccccc2OCC)CC1,-1,
COC(=O)[C@]12C[C@H](CC(=O)NCc3cccc(C(F)(F)F)c3)C(=O)N(Cc3cccc4ccccc34)C1=C[C@H](C(C)C)O[C@@H]2C1CC1,0,
CCOC(=O)C1CCN(C(=O)/C=C/c2ccc(OC)cc2)CC1,1,
COc1ccc(C2c3c(ccc4ccccc34)Oc3ncn4nc(-c5ccco5)nc4c32)cc1 (stereo not drawn),3,
CCC(C)NCCCCOc1cc(C)cc(C(C)C)c1 (stereo not drawn),-2,
COCCCNC(=O)C[C@H]1C[C@@]2(C(=O)OC)C(=C[C@H](C(C)C)O[C@@H]2C2CC2)N(Cc2ccc(Cl)cc2Cl)C1=O,-1,
C[C@H]1[C@@H](N(C)Cc2ccccc2)CC[C@@]23CCCN2C(=O)CCC[C@@H]13,0,
CCN(CC)C(=O)O[C@H]1CC[C@@]23CCCN2C(=O)CCC[C@H]3C1,3,
O=C(O)c1ccc(-c2nc3scc(-c4ccccc4)c3c(=O)[nH]2)cc1,5,
COC(=O)[C@@]12CCCCC=C1N(CCc1ccc(Cl)cc1)C(=O)[C@H]2CC(=O)NCc1cccc(C(F)(F)F)c1,-1,
COC(=O)c1cccc(Cn2ccc3ccc(-c4ccc5ccn(C(=O)c6ccc(C)cc6)c5c4)cc32)c1,-2,
Clc1ccc2c(c1)c1ccccc1n2CN1CCOCC1,22*,HuH7 TTR inh=-8;TTR up confirm=0
O=C(Nc1ccc(Br)cc1)OC1CC2CC1[C@H]1CCCCN1[C@H]2Cc1ccccc1 (stereo partly drawn),2,
CC(C)C(C)(C#N)NC(=O)CSc1ncnc2sc(-c3ccccc3)cc12 (stereo not drawn),-1,
CCOC(=O)[C@]12CCCC3=C1N(CCC3)C(=O)[C@@H](CC(=O)NCCCOC)C2,-1,
COc1ccc(C(=O)C2CCCN(C(=O)c3cccc(N(C)C)c3)C2)cc1OC (stereo not drawn),12*,HuH7 TTR inh=-12;TTR up confirm=0
CN(C)c1cccc(-c2ccnc(N3CCC(C(N)=O)CC3)n2)c1,-2,
O=C(CSc1ncccn1)N1CCN(Cc2ccccc2)CC1,15*,HuH7 TTR inh=7;TTR up confirm=-1
CN1CCN(c2ccc([N+](=O)[O-])cc2C(=O)c2ccccc2)CC1,-2,
COC(=O)[C@]12C[C@H](CC(=O)N3CCN(C(=O)C4CC4)CC3)C(=O)N(Cc3ccc(Cl)cc3Cl)C1=C[C@H](C(C)(C)C)O[C@@H]2C,1,
SMILES,TTR transcr act,others
COc1ccc(C2C(C(=O)O)c3ccccc3C(=O)N2C)cc1Br (stereo not drawn),11*,HuH7 TTR inh=-5;TTR up confirm=0
O=c1c2ccc(F)cc2nc2sc(Nc3ccc4c(c3)CCC4)nn12,5,
O=C(N1CCC(Cc2ccccc2)CC1)n1ncc(C(O)(c2ccccc2)c2ccccc2)n1,-1,
COC(=O)[C@H](C)NC(=O)[C@@H]1CCCN1C(=O)CNP(=O)(OCc1ccccc1)OCc1ccccc1,-1,
CC(Oc1ccccc1)C(=O)N1CCN=C1SCc1ccccc1 (stereo not drawn),12*,HuH7 TTR inh=29*;TTR up confirm=-2
C#CCNC(=O)C[C@H]1C[C@@]2(C(=O)OCC)CCCC3=C2N(CCC3)C1=O,1,
O=C(NNC(=S)NC1CC2C=CC1C2)c1ccncc1 (stereo not drawn),1,
CC(C)NCCOCCOc1ccccc1F,11*,HuH7 TTR inh=-9;TTR up confirm=1
CCC(C(=O)NC1CCCC1)n1c(-c2ccccn2)nc2ccccc21 (stereo not drawn),-2,
COC(=O)[C@]1(CC(C)C)N[C@H](c2ccc(SC3CCCCC3)c(OC)c2)[C@@H]2C(=O)N(C)C(=O)[C@@H]21,0,
CCOC(=O)[C@]12CCCC=C1N(Cc1ccccc1)C(=O)[C@H](CC(=O)NCc1ccc(OC)c(OC)c1)C2,-2,
C[C@@H]1CCN(C2CC2)S(=O)(=O)c2ccc(N3CC[C@H](O)C3)cc2O1,0,
O=C(NCc1ccc(Cl)cc1)O[C@H]1CC[C@@]23CCCN2C(=O)CCC[C@H]3C1,1,
C[C@@H]1CCC(=O)N(CC[C@H](N=[N+]=[N-])c2ccccc2)CC1,10*,HuH7 TTR inh=-7;TTR up confirm=1
CCCC1CCC2(CC1)CCC2OC(=S)Nc1ccccc1Cl (stereo not drawn),2,
O=C(OCC#CCSc1nnc(-c2cccc3ccccc23)o1)c1cccc(C(F)(F)F)c1,4,
